# Activity calls are given as the source filed them. Rule for the calls: active = hit-call score of the fitted dose curve at least 0.9, where 1 is the maximum; inactive = score below 0.9.
# Target: Peroxisome proliferator-activated receptor gamma (Homo sapiens) (UniProt P37231)
# Assay: ATG_hPPARg_EcoTox2: Attagene TRANS-FACTORIAL EcoTox-2 HepG2 Assay for human Peroxisome Proliferator-activated Receptor gamma (PPARg)
# Experimental: ATG_EcoTox2 is a cell-based, multiplexed assay created by modifying the existing Attagene TRANS-FACTORIAL system to include a panel of nuclear receptors from some or all the following species: human (Homo sapiens), african clawed frog (Xenopus laevis), rainbow trout (Oncorhynchus mykiss), japanese medaka (Oryzias latipes), and zebrafish (Danio rerio). The ECOTOX2-FACTORIAL format uses HepG2, a human liver cell line, with measurements taken at 24 hours after chemical dosing in a 24-well plate. ATG_hPPARg_EcoTox2 is one of 29 assay components calculated in the ATG_EcoTox2 assay. It is designed to make measurements of mRNA induction, a form of inducible reporter, as detected with fluorescence intensity signals by Reverse transcription polymerase chain reaction (RT-PCR) and Capillary electrophoresis technology.The assay endpoint ATG_hPPARg_EcoTox2 was analyzed in the positive analysis fitting direction relative to DMSO as the negative control and baseline of activity. Using a type of inducible reporter, measures of mRNA for gain-of-signal activity can be used to understand the reporter gene at the transcription factor-level as they relate to the gene PPARg. Furthermore, this assay endpoint can be referred to as a primary readout, because this assay has produced multiple assay endpoints where this one serves a reporter gene function. To generalize the intended target to other relatable targets, this assay endpoint is annotated to the nuclear receptor intended target family, where the subfamily is non-steroidal.
# Human liver HepG2 cells are transiently transfected with multiple reporter transcription units (MRTUs) in 6-well plates using FuGene 6 reagent (Roche; 3 ml FuGene/1 mg DNA). The MRTU constructs are regulated by a cis-regulating element (promoter). Each RTU expresses a GAL4-UAS that regulates the transcription of a nearby target reporter gene sequence. A major difference between the CIS and TRANS system is that in CIS activities of endogenous TFs are measured, whereas the TRANS assay evaluates changes in activities of exogenous, chimeric NR-Gal4 proteins. […] At the end of 24 hour incubation, total RNA was isolated using TriZol reagent (Invitrogen). The isolated RNA is then reverse-transcribed using oligo(dT) primer and Mo-MLV reverse transcriptase (Invitrogen) with DNAse I (Ambion) treatment for 30 min. The one-tenth of the produced cDNA was amplified by PCR using Taq DNA polymerase (Invitrogen) and two reporter sequence-specific primers. The PCR products were fluorescently labeled by primer extension with 6-arboxyfluorescein (6-FAM) 5'-labeled reporter sequence-specific primer (2 min at 95 C, 20 s at 68 C and 10 min at 72 C) and these products were digested with 5U of HpaI (New England Biolabs) for 2h at 37 C. The fragments were purified using Qiaquick PCR columns (Qiagen), analyzed on an ABI 3130xL genetic analyzer (Applied Biosystems) with peak positions identified by using a set of X-rhodamine (ROX)-labeled MapMarker1000 molecular weight standards (BioVentures). The raw capillary electrophoresis data was processed using Attagraph software (Attagene).
# Chain of Peroxisome proliferator-activated receptor gamma (Homo sapiens) (P37231 whole entry, looked up): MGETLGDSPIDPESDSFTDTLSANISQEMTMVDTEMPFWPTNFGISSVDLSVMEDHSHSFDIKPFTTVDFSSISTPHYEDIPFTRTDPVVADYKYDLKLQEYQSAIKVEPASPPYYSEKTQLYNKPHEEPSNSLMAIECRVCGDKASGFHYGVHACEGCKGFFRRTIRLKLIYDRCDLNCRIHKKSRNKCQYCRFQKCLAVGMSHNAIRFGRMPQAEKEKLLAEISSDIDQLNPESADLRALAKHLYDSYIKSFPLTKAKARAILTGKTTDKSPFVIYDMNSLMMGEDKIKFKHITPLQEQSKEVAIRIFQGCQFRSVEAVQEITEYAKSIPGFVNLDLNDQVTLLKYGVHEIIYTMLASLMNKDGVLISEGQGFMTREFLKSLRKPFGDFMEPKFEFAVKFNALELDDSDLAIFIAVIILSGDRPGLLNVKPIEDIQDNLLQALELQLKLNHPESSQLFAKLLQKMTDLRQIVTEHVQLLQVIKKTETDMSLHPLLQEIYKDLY
Structure (SMILES),outcome,AC50
C[C@]12C=CC(=O)C=C1CC[C@@H]1[C@@H]2C(=O)C[C@@]2(C)[C@H]1CC[C@]2(O)C(=O)CO,inactive,–
CC(C)(Oc1ccc(CCNC(=O)c2ccc(Cl)cc2)cc1)C(=O)O,–,14 µM (active)
Cc1nc(-c2ccc(C(F)(F)F)cc2)sc1C(=O)NCc1ccc(OC(C)(C)C(=O)O)cc1,–,1.29 µM (active)
C=C(c1ccc(C(=O)O)cc1)c1cc2c(cc1C)C(C)(C)CCC2(C)C,–,1.1 µM (active)
CC(C)(Oc1ccc(C2CC2(Cl)Cl)cc1)C(=O)O (configuration not stated),–,37.3 µM (active)
CC(C)(Oc1ccc(Cl)cc1)C(=O)O,–,80.6 µM (active)
C[C@@H]1C[C@H]2[C@@H]3CCC4=CC(=O)C=C[C@]4(C)[C@@]3(F)[C@@H](O)C[C@]2(C)[C@@]1(O)C(=O)COP(=O)(O)O,inactive,–

# Reference: PubChem BioAssay AID2284351 (EPA ToxCast)
